PubChem BioAssay (Tox21)
Inconclusive results are not listed. Activity calls are given as the source filed them. Unless noted, calls come from the whole dose curve; as a rule, active = well fitted curve in the direction sought with a large enough effect in the repeat runs; inconclusive = weak or mixed curves; inactive = no such curve, though single readings can be large; an effect the other way counts as inactive or inconclusive.

Legend:
[1] = qHTS assay to identify small molecule antagonists of the peroxisome proliferator-activated receptor gamma (PPARg) signaling pathway - cell viability counter screen (AID 743194); settings: PPARg-bla HEK293H viability, CellTiter-Glo luminescence, 17 h, co-treated with 50 nM rosiglitazone; series mostly up to 62.6 µM; note: nearly all actives have a fitted effect of over 55% in size
Summary of the method: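 Viability was measured as CellTiter-Glo luminescence in GeneBLAzer PPARg UAS-bla HEK293H cells. These cells had been exposed 17 h at 37 C to compounds together with rosiglitazone at 50 nM final, with the beta-lactamase readout taken in the same wells.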

[2] = qHTS assay for small molecule agonists of the antioxidant response element (ARE) signaling pathway (AID 743202; active = well fitted activation curve with a large enough effect in the signal ratio in the repeat runs, not every such curve was filed as active; the % refers to the signal ratio); settings: HepG2 ARE-bla reporter, beta-lactamase FRET, 16 h; series mostly up to 73.3 µM
Summary of the method: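 An ARE-responsive beta-lactamase gene stably integrated in HepG2 cells serves as reporter. After 5 h plating and 16 h compound incubation at 37 C, fluorescence of the B/G FRET substrate was measured.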

[3] = qHTS assay for small molecule agonists of the antioxidant response element (ARE) signaling pathway - cell viability counter screen (AID 743203; calls by dose curve; note: nearly all actives have a fitted effect of over 55% in size); settings: ARE-bla HepG2 viability, CellTiter-Glo luminescence, 16 h; series mostly up to 73.3 µM
Summary of the method: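 Following 16 hrs of compound treatment at 37C, HepG2 cells with an ARE-controlled beta-lactamase gene were lysed with CellTiter-Glo. Luminescence was read after 30 min at room temperature.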

[4] = qHTS assay for small molecule activators of the heat shock response signaling pathway (AID 743210; active = well fitted activation curve with a large enough effect in the signal ratio in the repeat runs, with a control signal flat, not every such curve was filed as active; the % refers to the signal ratio;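 note: HeLa cells with beta-lactamase reporter driven by heat shock elements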); settings: HeLa HSE-bla reporter, beta-lactamase ratio, 5 h; series mostly up to 62.6 µM
Summary of the method: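 In HSE-bla HeLa cells, 5 h compound incubation (37 C) precedes addition of LiveBLAzer B/G substrate; after 2.5 h at room temperature, fluorescence intensity indicates reporter induction.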

[5] = qHTS assay to identify small molecule agonists of the peroxisome proliferator-activated receptor delta (PPARd) signaling pathway - cell viability counter screen (AID 743211); settings: PPARd-bla HEK293H viability, CellTiter-Glo luminescence, 17 h; series mostly up to 62.6 µM; note: nearly all actives have a fitted effect of over 55% in size
Summary of the method: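 qHTS cell viability: PPARd-bla HEK293H; 17 h cpd, 37C; CellTiter-Glo, luminescence at 30 min RT.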

[6] = molecular target: Peroxisome proliferator-activated receptor delta (Homo sapiens) (UniProt Q03181); assay: qHTS assay to identify small molecule agonists of the peroxisome proliferator-activated receptor delta (PPARd) signaling pathway (AID 743212; calls by dose curve); settings: HEK293H PPARd-UAS-bla, beta-lactamase FRET ratio, 17 h; series mostly up to 62.6 µM
Peroxisome proliferator-activated receptor delta (Homo sapiens), sequence (Q03181 whole entry, looked up): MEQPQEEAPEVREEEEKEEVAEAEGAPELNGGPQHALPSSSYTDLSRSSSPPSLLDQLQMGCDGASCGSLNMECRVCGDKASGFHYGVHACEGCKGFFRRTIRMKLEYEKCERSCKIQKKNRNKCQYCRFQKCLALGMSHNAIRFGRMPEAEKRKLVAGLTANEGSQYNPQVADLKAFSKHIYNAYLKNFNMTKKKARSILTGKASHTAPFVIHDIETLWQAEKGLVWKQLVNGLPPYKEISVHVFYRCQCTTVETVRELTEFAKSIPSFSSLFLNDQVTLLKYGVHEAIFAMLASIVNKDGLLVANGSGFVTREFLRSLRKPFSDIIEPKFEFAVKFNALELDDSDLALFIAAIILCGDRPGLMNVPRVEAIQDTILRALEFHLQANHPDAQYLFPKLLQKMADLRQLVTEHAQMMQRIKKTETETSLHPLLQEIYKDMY
Summary of the method: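 HEK293H UAS-bla reporter cells, human PPARd system; compounds delivered in DMSO after 5 h plating, then at 37 C. Beta-lactamase FRET read, 2 h RT substrate step.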

[7] = qHTS assay to identify small molecule antagonists of the peroxisome proliferator-activated receptor delta (PPARd) signaling pathway - cell viability counter screen (AID 743213); settings: PPARd-bla HEK293H viability, CellTiter-Glo luminescence, 17 h; series mostly up to 62 µM; note: nearly all actives have a fitted effect of over 50% in size
Summary of the method: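 In this counter screen, HEK293H cells carrying a UAS-beta-lactamase reporter are co-treated with test compounds and 300 nM L165041 (final) for 17 h at 37 C; cell viability is quantified by CellTiter-Glo luminescence.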

[8] = molecular target: Peroxisome proliferator-activated receptor delta (Homo sapiens) (UniProt Q03181); assay: qHTS assay to identify small molecule antagonists of the peroxisome proliferator-activated receptor delta (PPARd) signaling pathway (AID 743215; active = well fitted inhibition curve with a large enough effect in the signal ratio in the repeat runs, not every such curve was filed as active; the % refers to the signal ratio;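 note: cells stimulated with agonist L165041 at 300 nM final during compound exposure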); settings: HEK293H PPARd-UAS-bla, beta-lactamase FRET ratio, antagonist, 17 h; series mostly up to 62 µM
Summary of the method: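 HEK293H UAS-bla, PPARd; agonist L165041 300 nM final with cpd in DMSO; 37 C 17 h; FRET substrate, RT 2 h; fluorescence intensity.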

[9] = molecular target: Bile acid receptor (Homo sapiens) (UniProt Q96RI1); assay: qHTS assay to identify small molecule agonists of the farnesoid-X-receptor (FXR) signaling pathway (AID 743220; active = well fitted activation curve with a large enough effect in the signal ratio in the repeat runs, not every such curve was filed as active; the % refers to the signal ratio); settings: HEK293T FXR-UAS-bla, beta-lactamase FRET ratio, 16 h; series mostly up to 62.6 µM
Bile acid receptor (Homo sapiens), sequence (Q96RI1 whole entry, looked up): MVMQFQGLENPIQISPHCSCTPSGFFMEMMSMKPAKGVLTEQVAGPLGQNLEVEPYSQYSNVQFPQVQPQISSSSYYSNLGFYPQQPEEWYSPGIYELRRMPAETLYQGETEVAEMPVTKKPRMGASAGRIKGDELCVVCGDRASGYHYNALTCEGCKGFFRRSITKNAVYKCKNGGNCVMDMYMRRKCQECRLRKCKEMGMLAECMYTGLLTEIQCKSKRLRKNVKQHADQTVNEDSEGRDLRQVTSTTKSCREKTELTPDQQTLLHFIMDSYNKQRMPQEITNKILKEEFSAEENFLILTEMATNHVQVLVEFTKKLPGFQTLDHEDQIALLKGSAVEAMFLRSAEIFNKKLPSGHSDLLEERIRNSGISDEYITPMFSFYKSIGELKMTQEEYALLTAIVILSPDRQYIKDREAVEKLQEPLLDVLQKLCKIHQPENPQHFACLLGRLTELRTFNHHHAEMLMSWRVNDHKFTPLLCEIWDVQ
Summary of the method: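 Beta-lactamase reporter under UAS control in GeneBLAzer FXR HEK 293T cells (5000/well) measured with LiveBLAzer FRET substrate after 2 h at room temperature. Compound exposure lasted 16 h at 37C.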

[10] = qHTS assay to identify small molecule antagonists of the farnesoid-X-receptor (FXR) signaling pathway - cell viability counter screen (AID 743221; active = well fitted cell-killing curve with a large enough effect in the repeat runs, not every such curve was filed as active; note: nearly all actives have a fitted effect of over 50% in size); settings: FXR-bla HEK293T viability, CellTiter-Glo luminescence, 16 h; series mostly up to 62.6 µM
Summary of the method: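 After a 5 h settling period, FXR-bla HEK 293T cells receive compound and chenodeoxycholic acid (50 uM final) and incubate 16 h at 37 C; CellTiter-Glo luminescence, read after 30 min at room temperature, reports cell viability.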

[11] = molecular target: Vitamin D3 receptor (Homo sapiens) (UniProt P11473); assay: qHTS assay to identify small molecule agonists of the vitamin D receptor (VDR) signaling pathway (AID 743222; calls by dose curve); settings: HEK293T VDR-UAS-bla, beta-lactamase FRET ratio, 16 h; series mostly up to 63.5 µM
Vitamin D3 receptor (Homo sapiens), sequence (P11473 whole entry, looked up): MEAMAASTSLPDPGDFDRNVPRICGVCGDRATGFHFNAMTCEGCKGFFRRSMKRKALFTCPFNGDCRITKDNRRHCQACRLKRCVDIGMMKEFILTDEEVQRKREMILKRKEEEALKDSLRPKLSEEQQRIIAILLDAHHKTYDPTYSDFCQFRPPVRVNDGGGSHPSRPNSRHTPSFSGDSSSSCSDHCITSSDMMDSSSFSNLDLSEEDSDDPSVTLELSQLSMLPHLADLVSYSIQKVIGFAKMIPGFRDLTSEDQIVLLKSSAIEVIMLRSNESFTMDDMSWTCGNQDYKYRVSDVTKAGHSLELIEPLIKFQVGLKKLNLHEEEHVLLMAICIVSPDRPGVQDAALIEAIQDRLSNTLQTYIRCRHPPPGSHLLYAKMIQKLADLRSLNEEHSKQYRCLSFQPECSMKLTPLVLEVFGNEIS
Summary of the method: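 In VDR-bla cells, compound-induced beta-lactamase expression is quantified by FRET substrate fluorescence. Treatment lasts 16 h at 37C; substrate develops 2 h at room temperature.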

[12] = molecular target: Vitamin D3 receptor (Homo sapiens) (UniProt P11473); assay: qHTS assay to identify small molecule antagonists of the vitamin D receptor (VDR) signaling pathway (AID 743223; active = well fitted inhibition curve with a large enough effect in the signal ratio in the repeat runs, not every such curve was filed as active; the % refers to the signal ratio); settings: VDR-UAS-bla HEK293T, beta-lactamase FRET ratio, 16 h; series mostly up to 61 µM
Summary of the method: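 Reporter line VDR-bla; stimulus 1alpha,25-(OH)2 vitamin D3, 3 nM final; compound co-addition, 16 h 37C/5% CO2; LiveBLAzer B/G substrate 2 h RT; fluorescence intensity.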

[13] = qHTS assay to identify aromatase inhibitors - cell viability counter screen (AID 743084); settings: MCF-7 aro ERE viability, CellTiter-Fluor, 24 h; series mostly up to 70.3 µM;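 note: cells stimulated with testosterone during compound exposure; nearly all actives have a fitted effect of over 55% in size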
[14] = molecular target: Peroxisome proliferator-activated receptor gamma (Homo sapiens) (UniProt P37231); assay: qHTS assay to identify small molecule agonists of the peroxisome proliferator-activated receptor gamma (PPARg) signaling pathway (AID 743094; active = well fitted activation curve with a large enough effect in the signal ratio in the repeat runs, not every such curve was filed as active; the % refers to the signal ratio); settings: HEK293H PPARg-UAS-bla, beta-lactamase FRET ratio, 17 h; series mostly up to 57 µM
Peroxisome proliferator-activated receptor gamma (Homo sapiens), sequence (P37231 whole entry, looked up): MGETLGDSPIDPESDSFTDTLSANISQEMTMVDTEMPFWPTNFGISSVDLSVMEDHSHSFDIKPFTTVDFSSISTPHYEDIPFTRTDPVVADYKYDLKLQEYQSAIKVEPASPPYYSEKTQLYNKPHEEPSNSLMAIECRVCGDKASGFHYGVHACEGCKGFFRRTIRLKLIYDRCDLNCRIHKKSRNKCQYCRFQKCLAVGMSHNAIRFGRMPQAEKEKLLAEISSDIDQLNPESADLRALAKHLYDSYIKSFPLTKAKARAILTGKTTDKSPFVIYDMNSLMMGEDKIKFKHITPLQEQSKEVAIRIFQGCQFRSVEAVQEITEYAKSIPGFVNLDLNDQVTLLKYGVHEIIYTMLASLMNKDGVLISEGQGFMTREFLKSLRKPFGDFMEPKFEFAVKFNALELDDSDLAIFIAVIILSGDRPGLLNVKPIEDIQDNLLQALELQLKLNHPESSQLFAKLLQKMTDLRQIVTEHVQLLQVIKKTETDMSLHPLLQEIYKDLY
Summary of the method: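 Compounds dissolved in DMSO were added to PPARg UAS-bla HEK293H cells for 17 h at 37C, and reporter expression was quantified by fluorescence intensity after 1 h with LiveBLAzer B/G FRET substrate.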

[15] = molecular target: Peroxisome proliferator-activated receptor gamma (Homo sapiens) (UniProt P37231); assay: qHTS assay to identify small molecule antagonists of the peroxisome proliferator-activated receptor gamma (PPARg) signaling pathway (AID 743191; calls by dose curve; note: nearly all actives have a fitted effect of over 30% in size); settings: HEK293H PPARg-UAS-bla, beta-lactamase ratio, antagonist, 17 h; series mostly up to 62.6 µM
Summary of the method: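 Beta-lactamase reporter under UAS control in HEK293H PPARg-bla cells; compound treatment 17 h at 37C. Read-out: fluorescence intensity after 1 h room-temperature incubation with LiveBLAzer B/G FRET substrate.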

[16] = qHTS assay for small molecule activators of the heat shock response signaling pathway - cell viability counter screen (AID 743209); settings: HSE-bla HeLa viability, CellTiter-Glo luminescence, 5 h; series mostly up to 62.6 µM; note: nearly all actives have a fitted effect of over 50% in size
Summary of the method: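 Readout: CellTiter-Glo luminescence, 30 min at room temperature. System: HSE-bla HeLa cells, 1500/well, plated overnight. Treatment: compounds in DMSO, 5 h at 37 C.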

[17] = molecular target: Bile acid receptor (Homo sapiens) (UniProt Q96RI1); assay: qHTS assay to identify small molecule antagonists of the farnesoid-X-receptor (FXR) signaling pathway (AID 743217; active = well fitted inhibition curve with a large enough effect in the signal ratio in the repeat runs, not every such curve was filed as active; the % refers to the signal ratio); settings: HEK293T FXR-UAS-bla, beta-lactamase ratio, CDCA-stimulated, 16 h; series mostly up to 62.6 µM
Summary of the method: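 GeneBLAzer FXR-UAS-bla HEK 293T, CDCA-stimulated (50 uM final). Compound treatment 16 h, 37 °C. Detection: beta-lactamase cleavage of B/G FRET substrate, fluorescence.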

[18] = qHTS assay to identify small molecule agonists of the farnesoid-X-receptor (FXR) signaling pathway - cell viability counter screen (AID 743218); settings: FXR-bla HEK293T viability, CellTiter-Glo luminescence, 16 h; series mostly up to 62.6 µM; note: nearly all actives have a fitted effect of over 45% in size
Summary of the method: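 Parallel cytotoxicity test: compound-treated (16 h, 37 C) HEK 293T FXR-bla reporter cells were lysed with CellTiter-Glo and luminescence recorded.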

[19] = qHTS assay to identify small molecule that activate the aryl hydrocarbon receptor (AhR) signaling pathway - cell viability counter screen (AID 743086); settings: HepG2-AhR-luc viability, CellTiter-Fluor, 24 h; series mostly up to 70.3 µM;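 note: HepG2 liver cells carrying the AhR DRE luciferase reporter; nearly all actives have a fitted effect of over 45% in size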
Summary of the method: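 Cytotoxicity counter screen: CellTiter-Fluor signal (30 min, 37 C) in 4000 HepG2 cells/well carrying the DRE-luciferase reporter, following 24 h compound exposure at 37 C.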

[20] = molecular target: Aryl hydrocarbon receptor (Homo sapiens) (UniProt P35869); assay: qHTS assay to identify small molecule that activate the aryl hydrocarbon receptor (AhR) signaling pathway (AID 743085); settings: HepG2 AhR-luc (HG2L7.5c1), luciferase, 24 h; series mostly up to 70.3 µM;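 note: HG2L7.5c1 human HepG2 liver cells with stably integrated DRE-driven firefly reporter; nearly all actives have a fitted effect of over 15% in size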
Aryl hydrocarbon receptor (Homo sapiens), sequence (P35869 whole entry, looked up): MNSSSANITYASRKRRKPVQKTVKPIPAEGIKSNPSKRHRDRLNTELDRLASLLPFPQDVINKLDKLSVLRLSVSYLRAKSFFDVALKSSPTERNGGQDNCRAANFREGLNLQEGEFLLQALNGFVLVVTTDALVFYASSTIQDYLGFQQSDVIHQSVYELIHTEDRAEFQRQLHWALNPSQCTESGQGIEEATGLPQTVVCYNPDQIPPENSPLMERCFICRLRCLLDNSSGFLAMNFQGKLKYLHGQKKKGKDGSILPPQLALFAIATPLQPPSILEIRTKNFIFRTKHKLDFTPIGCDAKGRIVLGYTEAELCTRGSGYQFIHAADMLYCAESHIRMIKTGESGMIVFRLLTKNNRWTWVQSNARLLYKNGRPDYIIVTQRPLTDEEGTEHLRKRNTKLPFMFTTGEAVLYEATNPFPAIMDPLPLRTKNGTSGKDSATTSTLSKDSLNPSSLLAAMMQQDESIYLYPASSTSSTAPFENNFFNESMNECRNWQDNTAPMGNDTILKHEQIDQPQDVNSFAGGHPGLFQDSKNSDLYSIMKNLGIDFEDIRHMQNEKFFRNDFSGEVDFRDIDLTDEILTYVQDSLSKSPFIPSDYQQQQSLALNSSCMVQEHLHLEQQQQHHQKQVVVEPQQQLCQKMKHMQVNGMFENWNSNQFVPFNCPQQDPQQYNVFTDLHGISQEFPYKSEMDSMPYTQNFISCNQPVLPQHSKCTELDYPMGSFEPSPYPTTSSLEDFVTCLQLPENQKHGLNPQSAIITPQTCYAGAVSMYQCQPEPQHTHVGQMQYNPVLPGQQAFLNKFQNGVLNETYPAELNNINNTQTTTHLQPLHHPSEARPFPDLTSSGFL
Summary of the method: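 AhR agonist activity is inferred from enhanced light output of a DRE-controlled firefly luciferase reporter in HepG2 cells, measured with ONE-Glo following 24 h treatment at 37C.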

Measured: Potency

CC1(C)OC(=O)Nc2ccc(Br)cc21
not listed: [13] | [14] | [15] | [16] | [17] | [18] | [19] | [20]
inactive: all other assays above

Cc1c(C)n(CCN(C)C)c2ccc(C(=O)OCCN(C)C)cc12
not listed: [2] | [7] | [9] | [19] | [20]
inactive: all other assays above

N#CCN(CC#N)CCN(CC#N)CC#N
not listed: [9] | [13] | [14] | [15] | [17] | [18] | [20]
inactive: all other assays above

CNC(=O)c1c(I)c(NC(=O)CCCCC(=O)Nc2c(I)c(C(=O)O)c(I)c(C(=O)NC)c2I)c(I)c(C(=O)O)c1I
not listed: [13] | [14] | [18] | [19] | [20]
inactive: all other assays above

Cc1ccc(N)cc1[N+](=O)[O-]
not listed: [9] | [14] | [17] | [18] | [19] | [20]
inactive: all other assays above

CCCOc1ccccc1-c1nc2n[nH]nc2c(=O)[nH]1
inactive: [13] | [14] | [2] | [3] | [16] | [4] | [5] | [8] | [9] | [10]

O=c1[nH]c(=O)n([C@H]2O[C@H](CO)[C@@H](O)[C@@H]2O)cc1/C=C\Br
inactive: [2] | [3] | [16] | [5] | [6] | [7] | [8] | [10]

CCN1CCCC1CNC(=O)c1cc(S(N)(=O)=O)ccc1OC (stereo not drawn)
not listed: [1] | [6] | [7] | [8] | [9] | [17] | [19] | [20]
inactive: all other assays above

CC(C)CCCCCCN
not listed: [9] | [12] | [13] | [17]
inactive: all other assays above

NC(=O)CCCCC1CCSS1 (stereo not drawn)
not listed: [2] | [13] | [15] | [18]
inactive: all other assays above

O=C(O)C1CCC1
not listed: [9] | [11] | [13] | [14] | [17] | [18] | [19] | [20]
inactive: all other assays above

COc1cc(C)cc(O)c1
not listed: [1] | [2] | [9] | [11] | [12] | [15] | [17] | [20]
inactive: all other assays above

CCCCCCCCCCCCI
not listed: [6] | [8] | [13] | [14] | [15] | [18] | [20]
inactive: all other assays above

CC(O)CN(CCCN(C)C)CCCN(C)C (stereo not drawn)
inactive: [19] | [2] | [16] | [4] | [5] | [7] | [18] | [10] | [11] | [12]
